Screen size: about 16,000 compounds; about 4,000 (25%) were called active. Not shown: some 26% with an inconclusive outcome. The list is a sample of the results. Values without a mark were called inactive. The call rests on the fitted dose curve; in most records, active means well fitted curve in the direction sought with a large enough effect; inconclusive means small, poorly fitted or top-dose-only effect, or effect the other way; inactive means no such curve, though single readings can be large or run the other way.
On the % scale 0 is the no-effect control and ±100 the full control effect.

The target in the experiment is Cytochrome P450 2C9 (Homo sapiens) (UniProt P11712). The experiment is described as follows: Cytochrome panel assay with activity outcomes. The settings on record: recombinant CYP, pro-luciferin dealkylation, luminescence, p450-cyp2c9; series mostly up to 57.1 µM; activity, negative = inhibition: at the top concentration.
Sequence of Cytochrome P450 2C9 (Homo sapiens) (P11712 whole entry, looked up): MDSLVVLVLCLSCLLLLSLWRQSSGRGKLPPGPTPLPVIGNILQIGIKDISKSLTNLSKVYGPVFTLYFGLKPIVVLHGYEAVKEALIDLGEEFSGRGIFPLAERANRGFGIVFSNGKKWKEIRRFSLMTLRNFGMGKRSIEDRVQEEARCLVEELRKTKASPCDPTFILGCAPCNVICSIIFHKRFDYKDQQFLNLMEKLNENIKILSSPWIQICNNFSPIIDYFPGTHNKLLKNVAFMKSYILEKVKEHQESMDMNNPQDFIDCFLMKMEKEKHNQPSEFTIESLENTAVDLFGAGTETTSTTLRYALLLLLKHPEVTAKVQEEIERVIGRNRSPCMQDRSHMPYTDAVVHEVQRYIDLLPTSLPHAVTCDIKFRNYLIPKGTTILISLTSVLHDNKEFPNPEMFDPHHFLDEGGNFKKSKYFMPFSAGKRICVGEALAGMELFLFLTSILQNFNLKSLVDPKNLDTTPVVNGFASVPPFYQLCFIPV
In the case of `CCOC(=O)Cc1c(C)nc2c(C#N)c[nH]n2c1=O`, the AC50 (as a rule, the midpoint of the concentration-response curve, whichever way the signal moves) is 12.6 µM (active).

`CCCN1CCN(C(=O)CN2C(=O)CC(C)(C)S(=O)(=O)c3ccccc32)CC1`: the “activity, negative = inhibition” value was -26.4%.

As for `NC(=O)c1ccc(C2SCC(=O)N2Cc2ccccc2)cc1` (configuration not stated), the AC50 was 12.6 µM (active).

On to `Cc1[nH]c2ccccc2c1C(c1ccccn1)N1CCC(C)CC1` (configuration not stated), for which the “activity, negative = inhibition” value was -1.22%.

Consider `Cc1ccc(C)c(-n2c(Cc3cc(=O)[nH]c(=O)[nH]3)nnc2SCC(=O)NCC2CCCO2)c1` (configuration not stated), for which the “activity, negative = inhibition” value was -15.2%.

For the molecule `COc1ccc(-n2c(CNC(=O)c3cc(OC)c(OC)c(OC)c3)n[nH]c2=S)cc1`, the “activity, negative = inhibition” value is -17.4%.

For `Cc1ccc(-c2ccc(/C=N\NC(=O)c3cc4c(ccc5ccccc54)o3)o2)cc1[N+](=O)[O-]`, the “activity, negative = inhibition” value is -28.8%.

Consider `COC(=O)c1c(C)[nH]c(C)c1C(=O)c1ccccc1Cc1ccccc1`, for which the “activity, negative = inhibition” value was -10.3%.

Regarding `COC1(OC)N=C(NC(=O)Nc2ccccc2)C2(C#N)C(c3ccccc3)C12C#N` (configuration not stated), the AC50 is 12.6 µM (active).

Regarding `Cc1cc(C)c(NC(=O)C[C@H](CC(=O)O)c2cccc3ccccc23)c(C(=O)N2CCC3(CCCC3)CC2)c1`, the “activity, negative = inhibition” value is -2.73%.

Consider `O=c1c2ccccc2sc2c(CO)ccc(NCCN3CCCCC3)c12`, for which the activity, negative = inhibition is 17.3% [at 11.4 µM].

Turning to `COc1ccc(NC(=O)c2cc3n(n2)C(C(F)(F)F)CC(c2ccc4c(c2)OCO4)N3)cc1OC` (configuration not stated), the “activity, negative = inhibition” value was -12.5%.

In the case of `N#C/C(=C\c1ccc(Oc2ccc(C(F)(F)F)cc2[N+](=O)[O-])cc1)c1nc2ccccc2[nH]1`, the AC50 is 3.98 µM (active).

`NS(=O)(=O)c1ccc(N=Nc2c(O)c(C(=O)O)cc3ccccc23)cc1`: the activity, negative = inhibition was -28.9% [at 11.4 µM].

As to `COc1ccc(-n2c(-c3cnccn3)n[nH]c2=S)cc1`, the “activity, negative = inhibition” value was -11.4%.

With `CSc1ncnc2c1ncn2[C@@H]1O[C@@H](CO)[C@H](O)O[C@@H]1O`, the activity, negative = inhibition is 1.22% [at 11.4 µM].

In the case of `Cc1noc(C)c1C(=O)N1CCC2(CCCN(C(=O)Nc3cccc(F)c3)C2)CC1`, the “activity, negative = inhibition” value was 3.2%.

As for `CC1=NN(c2ccc(S(=O)(=O)O)cc2)C(=O)/C1=C\c1ccc(Cl)cc1`, the activity, negative = inhibition is -2.05% [at 11.4 µM].

Regarding `CS(=O)(=O)N1CCC2(CCCN(c3ccncc3)C2)CC1`, the AC50 was 0.0794 µM (active).

`Oc1ccccc1CNCc1ccccc1O`: the activity, negative = inhibition was -4.69% [at 11.4 µM].

`COc1ccc(C[C@@H]2c3cc(OC)c(OC)cc3CC[N@+]2(C)CCC(=O)OCCCCCOC(=O)CC[N@@+]2(C)CCc3cc(OC)c(OC)cc3[C@H]2Cc2ccc(OC)c(OC)c2)cc1OC`: the activity, negative = inhibition was -14.1% [at 25.6 µM].

For `CC[C@H](c1ccc(O)cc1)[C@@H](CC)c1ccc(O)cc1`, the AC50 was 5.01 µM (active).

In the case of `O=C(COc1ccc(Br)cc1)N1CCC(c2ccccc2)C1` (configuration not stated), the concentration at half-maximal activity (AC50) is 14.1 µM (active).

On to `CC1(C)OCC([C@H](O)C2=CCCCC2=O)CO1`, for which the activity, negative = inhibition was 2.86% [at 11.4 µM].

Consider `O=S(=O)(c1cccc2nsnc12)N1CCCC1`, for which the AC50 was 3.55 µM (active).

Consider `Cn1cccc1C(=O)N1CCC2(CC1)CN(C(=O)Nc1ccccc1)C2`, for which the “activity, negative = inhibition” value is 8.52%.

For the molecule `C[C@@H](c1ccccc1)N1C(=O)[C@@H]2[C@H]3C(=CC[C@H]2C1=O)C(=O)[C@H]1O[C@H]1[C@H]3O`, the activity, negative = inhibition is -6.91% [at 11.4 µM].

As for `Cc1ccc(OCCCC(=O)NCc2ccco2)cc1`, the AC50 is 14.1 µM (active).

For the molecule `CCOC(=O)c1ccc(NC(=O)Nc2ccc3c4c(cccc24)C(=O)N3CC)cc1`, the half-maximal activity concentration (AC50) is 20 µM (active).

As to `COc1ccc2[nH]cc(CCNc3cc(-c4ccccc4C)ncn3)c2c1`, the activity, negative = inhibition is -17.1% [at 2.29 µM].

Take `COc1ccc(-n2c(=O)c(C)nc3cnc(N4CCOCC4)nc32)cc1`: the “activity, negative = inhibition” value was -29.2%.

In the case of `C=CCSc1nnc(-c2cc3c(-c4ccccc4)nn(C)c3s2)n1C`, the concentration at half-maximal activity (AC50) was 14.1 µM (active).

Take `CN1CC(c2ccccc2)C2(COc3ccccc3C2=O)C12C(=O)Nc1ccccc12` (configuration not stated): the AC50 is 3.98 µM (active).

Regarding `CCCOc1ccc(-c2nc(N)n[nH]2)cc1`, the “activity, negative = inhibition” value was -24.8%.

As to `Cc1ccc(-c2ccc(CCC(=O)O)n2CC2CCCO2)cc1` (configuration not stated), the “activity, negative = inhibition” value was -16.3%.

Regarding `CN(C)c1ncc2nc(-c3ccc(F)cc3)c(=O)n(C[C@H]3CCCO3)c2n1`, the “activity, negative = inhibition” value was -3.65%.

Regarding `N#CC(C#N)=C(N)/C(C#N)=C/c1ccc(O)cc1`, the “activity, negative = inhibition” value is 9.27%.

In the case of `Cc1ccc(C(=O)c2cn[nH]c2-c2cc(Cl)ccc2O)cc1`, the AC50 is 2.24 µM (active).

As to `N#C/C(=C\c1ccc(O)c(O)c1)C(=O)c1ccc(O)c(O)c1`, the “activity, negative = inhibition” value is 11.7%.

As for `O=S(Cc1ccc(Br)cc1)Cc1nnc(SCc2ccc(Cl)cc2)n1-c1ccccc1` (configuration not stated), the half-maximal activity concentration (AC50) is 10 µM (active).

Consider `Cc1ccc(NC(=O)c2c(C(F)(F)F)nn(C)c2SCc2cccc(C(F)(F)F)c2)cc1C`, for which the AC50 is 0.891 µM (active).

As to `CC1CCC(NC(=O)CC(C)(C)Cc2nc3ccccc3c(=O)[nH]2)CC1` (configuration not stated), the AC50 is 3.55 µM (active).

In the case of `C1CCC(C(C[C@@H]2CCCCN2)C2CCCCC2)CC1`, the activity, negative = inhibition was 6.08% [at 25.6 µM].

Regarding `COC(=O)[C@@]1(Cc2ccccc2)[C@H]2c3cc(C(=O)N4CCCC4)n(Cc4ccc(C(F)(F)F)nc4)c3C[C@H]2CN1C(=O)c1ccccc1`, the AC50 was 5.01 µM (active).

As for `CC1=C(C(=O)OCc2ccccc2)C(c2ccc3ccccc3c2)NC(=O)N1CCCCCC(=O)O` (configuration not stated), the AC50 was 7.94 µM (active).

Consider `Cc1ccc(CS(=O)(=O)CCC(=O)NCCN2CCCC2)cc1`, for which the “activity, negative = inhibition” value is 9.44%.

As to `CCCN(CCC)C(=S)NC(=O)c1ccc(Cl)cc1Cl`, the AC50 was 3.55 µM (active).

For the origin of these results see PubChem BioAssay AID1851 (National Center for Advancing Translational Sciences (NCATS), 2009).
